Data published in PubChem BioAssay (NCATS).
Results filed as inconclusive are left out. Entries that show only a call come without a potency. The source made the active and inactive calls. Unless noted, calls follow the shape of the dose curve; as a rule, active = well fitted curve in the direction sought with a large enough effect; inconclusive = small, poorly fitted or top-dose-only effect, or another doubt; inactive = no such curve, though single readings can be large; an effect the other way counts as inactive or inconclusive. Bridge positions count the residues as written; N and C are the ends. Square brackets hold non-standard residues; d marks the D form. Peptide text beside a SMILES is read from it. hArg = N=C(N)NCCCC[C@H](N)C(=O)O; Mpa = O=C(O)CCS

How the values were obtained:
[1] = target: M-phase phosphoprotein 8 (Homo sapiens) (UniProt Q99549); assay: qHTS Validation Assay for Inhibitors for MPP8 Chromodomain Interactions with Methylated Histone Tails (AID 488949); also: top concentration of the series differs between compounds; nearly all actives have a fitted effect of over 55% in size
Method in brief: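 MPP8 (50 nM) was pre-bound to 50 nM biotinylated H3(1-18)K9me3 peptide in PBS pH 7.4 with 0.01% Tween-20. Compounds were then added for 30 min at room temperature, and complex disruption was read by AlphaScreen with streptavidin donor and nickel-chelate acceptor beads.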

[2] = target: Thyrotropin receptor (Homo sapiens) (UniProt P16473); assay: qHTS Assay for Antagonists of the Thyroid Stimulating Hormone Receptor (AID 488980); also: series mostly up to about 58 µM
Method in brief: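 TSHR-transfected HEK293 cells (2000/well) in HEPES-buffered HBSS with 70 uM RO 20-1724 were stimulated with 4 nM TSH (EC80, final) in the presence of compound. cAMP was measured by HTRF competition after lysis and 30 min at RT.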

[3] = target: Galactokinase (Homo sapiens) (UniProt P51570); assay: qHTS Validation Assay for Inhibitors of Human Galactokinase (GALK) (AID 493189)
Method in brief: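 GALK (5 nM) with 35 uM ATP and 100 uM galactose in HEPES pH 8.0 with MgCl2, NaCl, DTT and BSA. Reaction ran 1 h at room temperature. Residual ATP read by Kinase-Glo Plus luminescence.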

[4] = Validation screen for small molecules that induce DNA re-replication in SW480 colon adenocarcinoma cells (AID 504364)
Method in brief: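 250 cells/well; compound pinned in; 48 hr, 37 C, 5% CO2; Hoechst added, 40 min; nuclear fluorescence imaged, 405 ex / 500-530 em; re-replication scored as increase in high-intensity nuclei.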

[5] = target: ATP-dependent 6-phosphofructokinase (Trypanosoma brucei brucei) (UniProt O15648); assay: qHTS Assay to Find Inhibitors of T. brucei phosphofructokinase: hit validation (AID 492961); also: series mostly up to about 51 µM
Method in brief: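 Luminescence from ADP-Glo reports ADP generated as T. brucei PFK (1.25 nM) phosphorylates 0.5 mM fructose-6-phosphate using 0.1 mM ATP. Reactions ran 45 min at room temperature, pH 8.0.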

[6] = target: Thioredoxin reductase 1, cytoplasmic (Rattus norvegicus) (UniProt O89049); assay: qHTS Assay for Inhibitors of Mammalian Selenoprotein Thioredoxin Reductase 1 (TrxR1) (AID 488773); settings: Potency: inhibition; also: nearly all actives have a fitted effect of over 40% in size; also: potency is read from the fitted curve at half-maximal effect
Method in brief: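 Steps: enzyme (90 nM) plus NADPH (400 uM final), 5 min at ~22 deg C; compound added, 15 min; selenite (400 uM final) added; fluorescence followed for 8 min. Concentration-response curves derived from the normalized delta values.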

[7] = target: Flap endonuclease 1 (Homo sapiens) (UniProt P39748); assay: qHTS Validation Assay for the Inhibitors of Human Flap endonuclease 1 (FEN1) (AID 488816)
Method in brief: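 Human FEN1 (10 nM) preincubated 15 min at room temperature with compounds, then flap DNA substrate added at 50 nM final. Fluorescence read at 0 and 15 min; concentration-response fitted with four-parameter Hill equation.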

[8] = target: Chromobox protein homolog 1 (Homo sapiens) (UniProt P83916); assay: qHTS Validation Assay for Inhibitors of HP1-beta Chromodomain Interactions with Methylated Histone Tails (AID 488953); also: nearly all actives have a fitted effect of over 50% in size; also: potency is read from the fitted curve at half-maximal effect
Method in brief: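 50 nM HP1-beta + 50 nM biotin-H3(1-18)K9me3, PBS pH 7.4, 0.01% Tween-20, 30 min RT; compound added, 30 min RT; AlphaScreen beads 10 ug/mL final, 30 min dark; luminescence read.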

[9] = target: Methanococcus maripaludis chaperonin (MmCpn) (UniProt Q6LX38); assay: High-Throughput Screening for Modulators of Cytosolic Chaperonin Activity: MmCpn Primary Screen (AID 488978);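 also: 50 nM MmCpn enzyme hydrolysing 30 µM ATP at 37 °C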
Method in brief: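 MmCpn at 50 nM final was preincubated 5 min at RT with compound. ATP was then added at 30 uM final for 10 min at 37 C. ADP formed was detected by Transcreener HTRF (665/590 nm).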

[10] = target: Transient receptor potential cation channel subfamily V member 1 (Homo sapiens) (UniProt Q8NER1); assay: HTS Assay for Compounds that Act as Enhancers of the Vanilloid Receptor 1 (AID 488979)
Method in brief: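 TRPV1 cells loaded with Fluo-8 calcium dye; compound added and Ca2+ signal (ex 480/em 520 nm) followed 3 min, then capsaicin at EC20 added and read 2 more min to detect enhancement.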

[11] = target: D(1A) dopamine receptor (Homo sapiens) (UniProt P21728); assay: HTS Assay for Allosteric Agonists of the Human D1 Dopamine Receptor: Primary Screen for Agonists (AID 488981)
Method in brief: (§1)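 Tetracycline-induced HEK293 Trex D1 cells with forced coupling to calcium, loaded with no-wash calcium dye; kinetic fluorescence read 180 s after compound addition for agonism, then a further 180 s after an EC20 dopamine challenge for potentiation.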

[12] = target: D(1A) dopamine receptor (Homo sapiens) (UniProt P21728); assay: HTS Assay for Allosteric Agonists of the Human D1 Dopamine Receptor: Primary Screen for Potentiators (AID 488982)
Method in brief: as §1

[13] = target: D(1A) dopamine receptor (Homo sapiens) (UniProt P21728); assay: HTS Assay for Allosteric Agonists of the Human D1 Dopamine Receptor: Primary Screen for Antagonists (AID 488983);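 also: calcium flux response to an EC80 dopamine challenge measured with no-wash dye; nearly all actives have a fitted effect of over 65% in size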
Method in brief: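 Cells are induced with tetracycline and incubated overnight at 30 C, then loaded with calcium dye for 30 to 90 minutes at room temperature. Compound addition is followed by a 180 s read, then an EC80 dopamine addition and another 180 s read.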

[14] = Validation screen for small molecules that induce genotoxicity in human embryonic kidney (HEK293T) cells expressing luciferase-tagged ELG1 (AID 493106)
Method in brief: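 Luminescence from an ELG1-luciferase fusion serves as the read-out, rising when genetic stress elevates ELG1 protein. HEK293T reporter cells (2,000 per well) received 23 nL compound, incubated 16 hr at 37 °C, then ONE-Glo for 30 min at room temperature.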

[15] = target: ATPase family AAA domain-containing protein 5 (Homo sapiens) (UniProt Q96QE3); assay: Validation screen for small molecules that inhibit ELG1-dependent DNA repair in human embryonic kidney (HEK293T) cells expressing luciferase-tagged ELG1 (AID 493107);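 also: cells co-treated with the DNA-damaging agent 5-fluorouridine alongside compound; series mostly up to about 46 µM; inhibitors lower the ELG1-luciferase luminescence signal; nearly all actives have a fitted effect of over 70% in size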
Method in brief: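 Luminescence from ONE-Glo, developed 30 min at room temperature, served as read-out of ELG1-luciferase levels. Beforehand, reporter HEK293T cells received 5-fluorouridine plus test compound for 16 hr at 37 °C.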

[16] = target: Thyrotropin-releasing hormone receptor (Homo sapiens) (UniProt P34981); assay: qHTS for Small Molecule Agonists and Allosteric Enhancers of Human TRH Receptor: Validation Screen for Agonists (AID 493127;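 active = calcium activation more than 3 SD above the typical response in the agonist read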;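 also: intracellular calcium rise by fluo-8 fluorescence before TRH EC20 addition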); settings: TRH receptor agonist cell assay; at 2 µM; stronger effect = higher value
Method in brief: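 Cells 2000/well, 10% FCS, 18 h 33.5C/5% CO2 → fluo-8 Ca dye, RT 30 min–1.5 h → FDSS baseline 10 × 1 s → compound added → 230 cycles (1 s/cycle) agonist mode. TRH controls.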

[17] = qHTS for Inhibitors of Cell Surface uPA Generation: Validation Assay (AID 493164)
Method in brief: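 RAW 264.7 cells (4000/well) were plated overnight, then exposed for 18 h at 37 C, 5% CO2 to compounds in a 7-point 1:5 titration (2.45 nM–38.3 uM final). Intracellular ATP was read by ATP-Lite luminescence.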

[18] = target: Peptidyl-prolyl cis-trans isomerase NIMA-interacting 1 (Homo sapiens) (UniProt Q13526); assay: qHTS Validation Assay to Find Inhibitors of Pin1 (AID 504536; active = well fitted inhibition curve with a large enough effect in the polarisation, with a control signal flat, not every such curve was filed as active; the % refers to the polarisation)
Method in brief: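 Fluorescence polarization competition: compounds (titration) displace HiFluor-488-labeled Pin1-1b peptide from Pin1 (0.3 uM final) in pH 7.5 HEPES buffer with DTT, 10 min at room temperature; %Activity normalized to no-enzyme wells, curves fitted.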

[19] = target: Phosphoglycerate kinase, glycosomal (Trypanosoma brucei brucei) (UniProt P07378); assay: qHTS Validation Assay to Find Inhibitors of Phosphoglycerate Kinase (AID 504547)
Method in brief: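 PGK activity was coupled to GAPDH (100nM final), which generates the unstable substrate 1,3-bisphosphoglycerate in-well. Reactions ran 60 minutes at room temperature in 100mM TEA pH 7.6, 5mM MgCl2, 0.01% Tween-20, then Kinase-Glo Plus luminescence was read.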

[20] = Nrf2 qHTS screen for inhibitors: Validation (AID 493153; active = well fitted inhibition curve with a large enough effect in the main read-out, with a control signal flat, not every such curve was filed as active); settings: viability change: measured here: cytotoxicity max response
Method in brief: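 Luminescence from an ARE-firefly luciferase reporter in A549 cells gives Nrf2 inhibition; an earlier CellTiter-Fluor fluorescent read flags cytotoxicity. Cells in 5% FBS OPTI-MEM received compound dilution series for 18-24 h at 37°C.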

Thioredoxin reductase 1, cytoplasmic (Rattus norvegicus), sequence (O89049 whole entry, looked up): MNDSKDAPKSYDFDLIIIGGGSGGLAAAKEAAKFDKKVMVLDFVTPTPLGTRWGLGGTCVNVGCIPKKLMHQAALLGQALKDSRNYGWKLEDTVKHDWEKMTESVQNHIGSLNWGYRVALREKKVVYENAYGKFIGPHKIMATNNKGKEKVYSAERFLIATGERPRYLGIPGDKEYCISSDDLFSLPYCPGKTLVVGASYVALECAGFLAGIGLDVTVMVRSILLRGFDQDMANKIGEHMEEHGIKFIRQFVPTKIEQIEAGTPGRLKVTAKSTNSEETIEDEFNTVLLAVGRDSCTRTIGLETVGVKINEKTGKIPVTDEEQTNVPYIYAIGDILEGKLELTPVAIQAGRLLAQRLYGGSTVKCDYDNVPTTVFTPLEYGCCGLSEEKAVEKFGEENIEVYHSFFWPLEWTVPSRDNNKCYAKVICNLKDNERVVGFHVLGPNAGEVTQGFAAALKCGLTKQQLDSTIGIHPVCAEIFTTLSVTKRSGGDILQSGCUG
Galactokinase (Homo sapiens), sequence (P51570 whole entry, looked up): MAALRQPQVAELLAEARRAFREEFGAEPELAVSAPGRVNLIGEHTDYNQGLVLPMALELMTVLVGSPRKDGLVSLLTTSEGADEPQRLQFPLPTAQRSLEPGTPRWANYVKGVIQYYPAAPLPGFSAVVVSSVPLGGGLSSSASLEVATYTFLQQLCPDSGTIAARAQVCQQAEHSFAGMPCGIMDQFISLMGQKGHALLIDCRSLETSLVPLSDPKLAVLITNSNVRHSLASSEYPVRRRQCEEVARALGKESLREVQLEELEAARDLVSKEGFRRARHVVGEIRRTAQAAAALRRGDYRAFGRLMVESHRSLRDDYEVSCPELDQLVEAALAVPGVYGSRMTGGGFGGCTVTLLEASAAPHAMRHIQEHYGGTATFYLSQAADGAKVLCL
D(1A) dopamine receptor (Homo sapiens), sequence (P21728 whole entry, looked up): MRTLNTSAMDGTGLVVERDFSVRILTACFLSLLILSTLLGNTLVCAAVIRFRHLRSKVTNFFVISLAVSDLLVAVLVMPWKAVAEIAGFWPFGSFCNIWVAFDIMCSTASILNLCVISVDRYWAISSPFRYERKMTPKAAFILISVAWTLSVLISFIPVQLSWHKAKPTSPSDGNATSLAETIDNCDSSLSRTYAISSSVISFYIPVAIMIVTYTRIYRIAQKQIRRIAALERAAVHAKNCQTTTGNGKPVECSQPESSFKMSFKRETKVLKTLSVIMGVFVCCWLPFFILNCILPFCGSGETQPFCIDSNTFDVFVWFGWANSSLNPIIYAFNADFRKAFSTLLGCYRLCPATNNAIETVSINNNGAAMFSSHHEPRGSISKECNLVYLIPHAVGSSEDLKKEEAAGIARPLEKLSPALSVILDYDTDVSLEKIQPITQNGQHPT
ATP-dependent 6-phosphofructokinase (Trypanosoma brucei brucei), sequence (O15648 whole entry, looked up): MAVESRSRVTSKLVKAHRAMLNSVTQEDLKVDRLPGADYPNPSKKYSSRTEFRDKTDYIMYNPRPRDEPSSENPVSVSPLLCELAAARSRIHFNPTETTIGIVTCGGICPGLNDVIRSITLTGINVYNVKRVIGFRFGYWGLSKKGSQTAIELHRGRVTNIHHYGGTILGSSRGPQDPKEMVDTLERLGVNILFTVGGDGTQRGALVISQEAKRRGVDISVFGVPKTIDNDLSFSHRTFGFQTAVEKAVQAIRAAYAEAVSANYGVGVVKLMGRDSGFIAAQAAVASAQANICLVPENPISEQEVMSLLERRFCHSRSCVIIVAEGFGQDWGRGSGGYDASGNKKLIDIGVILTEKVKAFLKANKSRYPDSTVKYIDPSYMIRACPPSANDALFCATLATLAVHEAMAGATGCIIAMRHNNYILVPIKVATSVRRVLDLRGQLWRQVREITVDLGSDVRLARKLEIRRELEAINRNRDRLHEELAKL
Chromobox protein homolog 1 (Homo sapiens), sequence (P83916 whole entry, looked up): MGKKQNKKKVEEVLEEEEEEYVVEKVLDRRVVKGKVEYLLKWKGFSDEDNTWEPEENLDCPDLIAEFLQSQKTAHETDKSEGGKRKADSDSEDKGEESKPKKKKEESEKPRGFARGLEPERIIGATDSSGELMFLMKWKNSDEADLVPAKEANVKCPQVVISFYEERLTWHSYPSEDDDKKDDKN
Flap endonuclease 1 (Homo sapiens), sequence (P39748 whole entry, looked up): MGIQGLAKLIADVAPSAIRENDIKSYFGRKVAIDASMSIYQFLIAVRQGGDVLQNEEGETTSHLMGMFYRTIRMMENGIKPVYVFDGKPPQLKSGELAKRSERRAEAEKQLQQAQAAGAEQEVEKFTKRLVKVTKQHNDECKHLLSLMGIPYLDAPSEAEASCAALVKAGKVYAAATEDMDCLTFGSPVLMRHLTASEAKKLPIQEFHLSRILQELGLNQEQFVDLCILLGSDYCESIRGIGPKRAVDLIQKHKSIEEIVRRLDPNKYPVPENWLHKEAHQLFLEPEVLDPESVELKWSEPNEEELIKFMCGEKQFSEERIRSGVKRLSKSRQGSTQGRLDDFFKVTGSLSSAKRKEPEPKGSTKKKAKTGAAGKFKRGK
M-phase phosphoprotein 8 (Homo sapiens), sequence (Q99549 whole entry, looked up): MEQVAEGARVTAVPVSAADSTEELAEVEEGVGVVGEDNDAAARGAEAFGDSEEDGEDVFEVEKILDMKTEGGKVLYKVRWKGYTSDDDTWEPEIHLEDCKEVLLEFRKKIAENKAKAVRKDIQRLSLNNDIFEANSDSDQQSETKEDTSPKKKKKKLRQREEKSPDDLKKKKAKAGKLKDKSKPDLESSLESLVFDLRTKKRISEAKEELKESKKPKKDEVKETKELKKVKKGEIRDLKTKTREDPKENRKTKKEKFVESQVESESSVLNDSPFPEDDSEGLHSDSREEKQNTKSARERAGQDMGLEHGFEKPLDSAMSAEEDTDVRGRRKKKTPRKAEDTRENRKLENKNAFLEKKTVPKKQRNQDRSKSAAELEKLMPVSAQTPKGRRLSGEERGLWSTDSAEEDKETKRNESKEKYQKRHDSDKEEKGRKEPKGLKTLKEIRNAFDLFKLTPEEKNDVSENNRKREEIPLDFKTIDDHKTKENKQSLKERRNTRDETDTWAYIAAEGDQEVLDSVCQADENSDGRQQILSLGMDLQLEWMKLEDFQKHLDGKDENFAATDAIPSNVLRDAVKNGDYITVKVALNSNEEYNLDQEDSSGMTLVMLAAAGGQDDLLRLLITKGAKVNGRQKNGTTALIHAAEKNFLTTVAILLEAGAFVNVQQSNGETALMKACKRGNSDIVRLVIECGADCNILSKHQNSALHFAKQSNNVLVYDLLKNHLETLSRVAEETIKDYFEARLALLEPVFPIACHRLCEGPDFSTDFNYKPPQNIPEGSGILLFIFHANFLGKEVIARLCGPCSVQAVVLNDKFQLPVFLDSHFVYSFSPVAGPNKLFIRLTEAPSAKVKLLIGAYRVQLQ
Methanococcus maripaludis chaperonin (MmCpn), sequence (Q6LX38 1-543): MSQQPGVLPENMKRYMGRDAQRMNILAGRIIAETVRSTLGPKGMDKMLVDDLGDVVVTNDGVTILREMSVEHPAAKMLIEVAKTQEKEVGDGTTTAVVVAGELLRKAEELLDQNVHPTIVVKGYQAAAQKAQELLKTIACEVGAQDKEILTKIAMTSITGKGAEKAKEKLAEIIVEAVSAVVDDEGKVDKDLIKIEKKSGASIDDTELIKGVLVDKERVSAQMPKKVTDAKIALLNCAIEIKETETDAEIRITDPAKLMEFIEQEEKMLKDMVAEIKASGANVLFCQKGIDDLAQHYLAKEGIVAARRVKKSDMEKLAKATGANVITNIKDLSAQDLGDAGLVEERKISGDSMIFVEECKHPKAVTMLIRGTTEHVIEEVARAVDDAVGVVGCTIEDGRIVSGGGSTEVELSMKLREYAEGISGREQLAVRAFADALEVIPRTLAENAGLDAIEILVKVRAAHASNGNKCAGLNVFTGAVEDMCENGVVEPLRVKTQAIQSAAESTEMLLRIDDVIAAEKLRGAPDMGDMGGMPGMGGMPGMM
Peptidyl-prolyl cis-trans isomerase NIMA-interacting 1 (Homo sapiens), sequence (Q13526 whole entry, looked up): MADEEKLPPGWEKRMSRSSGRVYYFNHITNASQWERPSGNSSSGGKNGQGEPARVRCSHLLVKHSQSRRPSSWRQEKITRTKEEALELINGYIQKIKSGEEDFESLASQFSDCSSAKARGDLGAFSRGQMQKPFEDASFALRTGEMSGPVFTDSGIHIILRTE
Thyrotropin receptor (Homo sapiens), sequence (P16473 whole entry, looked up): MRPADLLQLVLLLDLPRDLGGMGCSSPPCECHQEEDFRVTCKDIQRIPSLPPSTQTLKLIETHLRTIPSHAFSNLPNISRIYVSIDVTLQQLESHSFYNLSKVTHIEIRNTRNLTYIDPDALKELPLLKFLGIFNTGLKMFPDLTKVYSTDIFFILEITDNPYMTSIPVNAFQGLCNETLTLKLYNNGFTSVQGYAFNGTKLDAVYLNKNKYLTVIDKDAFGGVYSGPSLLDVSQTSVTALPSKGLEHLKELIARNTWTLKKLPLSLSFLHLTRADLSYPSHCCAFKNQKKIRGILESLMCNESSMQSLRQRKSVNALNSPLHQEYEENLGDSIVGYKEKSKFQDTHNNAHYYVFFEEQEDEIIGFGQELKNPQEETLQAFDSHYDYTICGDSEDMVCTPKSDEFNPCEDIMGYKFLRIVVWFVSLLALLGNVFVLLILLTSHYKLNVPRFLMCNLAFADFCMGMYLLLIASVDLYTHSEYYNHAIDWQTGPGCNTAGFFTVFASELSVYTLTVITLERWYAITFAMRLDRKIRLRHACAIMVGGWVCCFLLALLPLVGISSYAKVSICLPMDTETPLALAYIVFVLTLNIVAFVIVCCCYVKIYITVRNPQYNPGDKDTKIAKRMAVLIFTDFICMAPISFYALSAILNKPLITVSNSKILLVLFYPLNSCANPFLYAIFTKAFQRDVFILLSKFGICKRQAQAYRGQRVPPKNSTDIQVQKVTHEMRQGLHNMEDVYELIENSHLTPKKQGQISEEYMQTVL

With CCCCCCCCC(=O)NCc1ccc(O)c(OC)c1 the Potency [1] was “inactive”, the outcome [2] was “inactive” and the outcome [3] was “inactive”. For the same molecule, the outcome [4] was “inactive”.
In the case of NCc1cccnc1, the Potency [5] is reported as “inactive”.
In the case of CNC(=O)NC(O)C(Cl)(Cl)Cl (stereo not given), the Potency [5] is reported as “inactive”.
In the case of N#Cc1nn(-c2c(Cl)cc(C(F)(F)F)cc2Cl)c(N)c1S(=O)C(F)(F)F (stereo not given), the Potency [5] is reported as “inactive”.
In the case of CCOC(=O)Nc1ccc(NCc2ccc(F)cc2)nc1N, the Potency [6] is reported as 10.6 µM (active), the outcome [7] is reported as “inactive” and the Potency [8] is reported as 39.8 µM (active).
For c1cc2c(c(N3CCNCC3)c1)OCCO2, the Potency [5] was “inactive”.
In the case of NC(N)=NCCC[C@H](N)C(=O)O, the outcome [7] is reported as “inactive” and the Potency [8] is reported as “inactive”.
In the case of Oc1c(Br)cc(Br)cc1Br, the Potency [5] is reported as “inactive”.
For CC(C)C(Br)C(=O)NC(N)=O (stereo not given), the Potency [5] was “inactive”.
In the case of O=C(NC(=O)c1c(F)cccc1F)Nc1cc(Cl)c(OC(F)(F)C(F)C(F)(F)F)cc1Cl (stereo not given), the Potency [5] is reported as “inactive”.
In the case of NC(=O)[C@@H]1CSSCCC(=O)N[C@@H](CCCCN=C(N)N)C(=O)NCC(=O)N[C@@H](CC(=O)O)C(=O)N[C@@H](Cc2c[nH]c3ccccc23)C(=O)N2CCC[C@H]2C(=O)N1 ([Mpa][hArg]GDWPC-NH2; disulfide 1-7), the Potency [5] is reported as “inactive”.
In the case of O=C(O)c1nn(Cc2ccc(Cl)cc2Cl)c2ccccc12, the Potency [6] is reported as “inactive”, the outcome [7] is reported as “inactive” and the Potency [1] is reported as “inactive”. The Potency [8] was “inactive”, the outcome [9] was “inactive” and the outcome [10] was “inactive”. For the same molecule, the outcome [2] was “inactive”, the outcome [11] was “inactive” and the Potency [12] was “inactive”. For the same molecule, the Potency [13] was “inactive”, the Potency [5] was “inactive” and the outcome [14] was “inactive”. For the same molecule, the Potency [15] was “inactive”, the activation [16] was 0.438% (inactive) and the outcome [17] was “inactive”. For the same molecule, the outcome [3] was “inactive”, the outcome [4] was “inactive” and the outcome [18] was “inactive”. The outcome [19] was “inactive”.
For CNC(=O)Oc1ccc2c(c1)[C@]1(C)CCN(C)[C@@H]1N2C, the Potency [1] was “inactive”.
In the case of COC(=O)C1=CCCN(C)C1, the Potency [6] is reported as “inactive”, the outcome [7] is reported as “inactive” and the Potency [1] is reported as “inactive”. The Potency [8] was “inactive”, the outcome [9] was “inactive” and the outcome [10] was “inactive”. The outcome [11] was “inactive”, the Potency [12] was “inactive” and the Potency [13] was “inactive”. For the same molecule, the outcome [14] was “inactive”, the Potency [15] was “inactive” and the outcome [20] was “inactive”. The viability change [20] was -1.14%, the outcome [17] was “inactive” and the outcome [3] was “inactive”. For the same molecule, the outcome [4] was “inactive”, the outcome [18] was “inactive” and the outcome [19] was “inactive”.
For Cc1cc(C(C)(C)C)cc(C)c1CC1=NCCN1, the Potency [1] was “inactive”.
With Cc1ncc2n1-c1ccc(Cl)cc1C(c1ccccc1F)=NC2 the Potency [5] was “inactive”.
For NC(N)=NC(=O)c1nc(Cl)c(N)nc1N, the outcome [7] was “inactive”.
With Brc1c(NC2=NCCN2)ccc2nccnc12 the Potency [6] was 16.8 µM (active) and the outcome [7] was “inactive”.
